About 79,000 compounds went through this panel and 15% of them were active in at least one assay; those are over-represented in the sample as a whole. Unmarked numbers belong to inactive results. The source made the active and inactive calls. Rule as the data show it: active = growth inhibition above about 70%; inactive = the rest.
Experiments:
[1] = NCI Yeast Anticancer Drug Screen. Data for the rad50 strain (AID 155);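 also: 0% = growth of vehicle-only cultures of the same strain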; conditions: S. cerevisiae rad50 strain growth inhibition; at 50.0 µM; active compounds read high
Summary of the method: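 Relative growth inhibition (compound vs vehicle) was measured in yeast with a defined repair-gene alteration.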

[2] = NCI Yeast Anticancer Drug Screen. Data for the mec2-1 strain (AID 157); conditions: S. cerevisiae mec2-1 strain, at 50.0 µM, active compounds read high
Summary of the method: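 Mutant yeast (mec2-1) grown with compound; growth inhibition relative to vehicle control reported.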

[3] = NCI Yeast Anticancer Drug Screen. Data for the sgs1 mgt1 strain (AID 161);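 also: 0% = growth of cultures given vehicle only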; conditions: S. cerevisiae sgs1 mgt1 strain, at 50.0 µM, active compounds read high
Summary of the method: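 Compounds are added to genetically altered yeast, and growth is compared with cultures given vehicle alone to give percent inhibition.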

[4] = NCI Yeast Anticancer Drug Screen. Data for the cln2 rad14 strain (AID 165);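 also: 0% = growth equal to vehicle treated cultures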; conditions: S. cerevisiae cln2 rad14 strain, at 50.0 µM, active compounds read high
Summary of the method: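 Readout is yeast growth inhibition versus vehicle-treated controls, using a strain with cln2 and rad14 alterations exposed to compound.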

[5] = NCI Yeast Anticancer Drug Screen. Data for the bub3 strain (AID 167); conditions: S. cerevisiae bub3 mutant strain, at 50.0 µM, active compounds read high
Summary of the method: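 Screening used yeast with an engineered genetic alteration affecting cell cycle control. Compound-exposed cultures were compared with vehicle cultures, and reduced growth was taken as inhibition.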

[6] = NCI Yeast Anticancer Drug Screen. Data for the mlh1 rad18 strain (AID 175); conditions: S. cerevisiae mlh1 rad18 strain growth inhibition; at 50.0 µM; active compounds read high
Summary of the method: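 Genetically defined yeast (DNA repair-deficient) exposed to compounds; growth inhibition determined relative to vehicle.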

SMILES | growth inhibition [1] | growth inhibition [2] | growth inhibition [3] | growth inhibition [4] | growth inhibition [5] | growth inhibition [6]
CN(Cc1cccc(Cl)c1)C(=O)Nc1ccccc1Cl | -1.25% | 48.8% | 47.5% | -21% | 34.6% | 53.4%
CSC(=NNC(N)=O)SC | 4.4% | -2.8% | 1.2% | -14.2% | -9.7% | 5.4%
COC(=O)c1ccc2c(c1)CC1(C2)Cc2cc3c(cc2C1=O)CCC3 (stereo unspecified) | -3.35% | -37.8% | -0.5% | -3.15% | 14.3% | -5.3%
Cc1nc(Nc2ccccc2C)c2ccsc2n1 | 41.3% | 49.5% | 43.2% | 75% (active) | 51.2% | 48%
O=[N+]([O-])c1ccc(N/N=C\C2C=CCCC2)c([N+](=O)[O-])c1 (stereo unspecified) | -13.2% | -0.1% | -5.65% | -31.8% | -1.05% | -19.9%
CCOC(=O)c1cnc2ccccc2c1 | 3.65% | 6.8% | 5.95% | -44.9% | -1.15% | 3.3%
CCC1CCCCC1O (stereo unspecified) | 1.6% | -7% | -30.5% | 7.35% | -22.7% | 6.1%
CNC(=O)Nc1cc2c3c(c1)CCCN3CCC2 | -16.8% | -36.6% | -9.45% | -15.8% | -9.55% | -8.3%
N#C/C(=C\c1c(Cl)cccc1Cl)c1nc(-c2ccc(Cl)cc2)cs1 | -32.4% | -40.6% | -25.5% | -23.6% | -17.4% | -32.9%
Clc1ccccc1C(Nc1ncccn1)Nc1ncccn1 | 11.1% | 15% | -8.05% | -0.25% | 41% | 13.1%
CC(C)C1NC(C(=O)O)C(C)(C)S1 (stereo unspecified) | 1.75% | 6.6% | -1.6% | 4.05% | 0.35% | -16.1%
c1ccc(C2CCCN2)cc1 (stereo unspecified) | 6% | -12.4% | -11% | 6.25% | -1.4% | 4%
COC(=O)c1cccn1C(=O)c1ccc(C)c(OCc2ccccc2)c1[N+](=O)[O-] | 1.6% | -15.8% | 4.95% | -8.3% | 18.5% | 8.05%
Cc1ncc([N+](=O)[O-])n1CCNCCCCn1ccnc1[N+](=O)[O-] | -28.4% | -21.6% | -6.15% | -23.7% | -52.3% | -17.9%
CC(C)N(C(=O)C12C3C4C5C3C1(C(=O)N(C(C)C)C(C)C)C5C42)C(C)C (stereo unspecified) | 16.5% | 17.4% | 12.2% | 1% | 19.9% | 14.4%
Oc1ccc(O)c(CCCCCc2cc(O)ccc2O)c1 | 76.3% (active) | 37.4% | 66.5% | 34.4% | 70.2% (active) | 97.7% (active)
Cc1cc(N(CCC#N)CCC#N)ccc1/C=C1N=C(/C=C/c2ccccc2)OC(=O)N\1 | 14.7% | -5% | 4.7% | -10.1% | 1.15% | -13.7%
CNc1ccc(OC)cc1S(=O)(=O)c1ccccc1[N+](=O)[O-] | 2.25% | -35.4% | 35.6% | 18.7% | 4.75% | -22.2%
c1ccc2c(c1)c1c(n2CCOCCN2CCCC2)CCCC1 | 21.6% | 2.6% | 2.45% | 27% | 0% | -55.8%
CC(=O)c1sc(Nc2nnc(-c3ccc(-c4nnc(Nc5nc(C)c(C(C)=O)s5)o4)cc3)o2)nc1C | 3.15% | -14.3% | -25% | 6.4% | -3.05% | 3.05%
COc1cc2c(c(OC)c1OC)-c1c(cc3c(c1OC)OCO3)C1OC2C(C)C1C (stereo unspecified) (tested in a mixture with another compound) | -23.6% | -55% | -9% | -20.4% | -20.6% | -39.2%

SMILES | growth inhibition [1] | growth inhibition [2] | growth inhibition [3] | growth inhibition [4] | growth inhibition [5] | growth inhibition [6]
COc1ccc(OC)c(C(=O)CCCCCCCCC(=O)c2cc(OC)ccc2OC)c1 | 27.2% | 8% | 3.85% | 25.4% | -3.95% | 7.25%
Clc1ccc(-c2nnc(-c3ccc(Cl)c(Cl)c3)o2)cc1Cl | 0.25% | 9.95% | 17.8% | -30.5% | -10.9% | 22.9%
O=C(NC(=O)C1CCC(=O)N1Cc1ccccc1)NC1CCC(=O)N1Cc1ccccc1 (stereo unspecified) | 3.35% | 3.1% | -26.1% | 1.8% | 0.85% | 17.2%
CC(=O)N1Cc2c(cc(C)[nH]c2=O)C1=O | 9% | 10.5% | 6.45% | 10.7% | 1.05% | 7.65%
CCCCCCCCCCNC(=O)C(OC(C)=O)C(OC(C)=O)C(OC(C)=O)C(COC(C)=O)OC(C)=O (stereo unspecified) | 29.4% | 12.6% | 19.3% | 32.1% | 10.2% | 40.4%
COC(=O)c1ccc2c(ccc[n+]2C)c1 | -0.6% | 21.3% | -7.05% | 4.8% | -3.45% | 2.3%
Cc1cccc(C)c1NC(=O)Nc1ccc(C(=O)O)cc1 | -8.6% | 31.7% | 2.5% | -15.8% | 22.6% | 11.4%
O=C(O)C1CCN(C(=O)Cc2c3ccccc3cc3ccccc23)CC1 | 20.9% | 3.9% | -3.45% | -2.5% | -6.85% | 22.7%
C/C=C(\C)c1cc(O)c(C)c2c1Oc1cc(O)c(Cl)c(C)c1C(=O)O2 | 92.5% (active) | 94.8% (active) | 93.9% (active) | 92.3% (active) | 93.5% (active) | 92.5% (active)
CCOC(=O)c1ccnc(F)c1 | 3.8% | -15.7% | -6.15% | -8.8% | 1% | 3.6%
Cc1ccn2c(CCc3nnc4cc(C)ccn34)nnc2c1 | -1.4% | -33.4% | -42.4% | 0.4% | -26.1% | 12.3%
CC(=O)CC1CCCCCC1 | 4.3% | 4.3% | 0.45% | -11.3% | 2.1% | 6.3%
O=[N+]([O-])c1ccc(OCCSc2ccccc2)cc1 | 9% | 33% | 55% | 12.6% | 60.2% | 12.8%
CCSc1nc(C)cc(=O)[nH]1 | 28% | -1.35% | 9.6% | 6.15% | 13.2% | 27.9%
CCOC(=O)C(CC)(C(=O)OCC)C(C)C | 15.6% | 30.4% | -17.9% | -28.1% | -9.95% | -6.8%
CC(C)(C)C1COC(c2ccccc2)(c2ccccc2)C1 (stereo unspecified) | -24.6% | -1.55% | 8.7% | -26.5% | -2.4% | -15.3%
Cc1ccc(/C=N/n2c(Cc3ccccc3)n[nH]c2=O)cc1 | 16.9% | 5.1% | 3.65% | 11.8% | 4.25% | 25.6%
CC(=O)C(C(=O)NCc1ccccc1)C(c1ccc2c(c1)OCO2)C(C(C)=O)C(=O)NCc1ccccc1 (stereo unspecified) | -5.7% | 1.25% | -23.6% | -17.3% | -0.65% | 0.45%
CC(=O)Nc1ccc(S(=O)(=O)NN)cc1 | -15.7% | -12.1% | -4.75% | 10.2% | 5.25% | 9.1%
CCC(C)C(NCc1ccccc1)C(=O)O (stereo unspecified) | -8.75% | 7.5% | 26.9% | -13.2% | -18.4% | -8.25%

Reference: PubChem BioAssay (NCI)
